Here are results for 14 molecules from PubChem BioAssay (NCI).

Some test systems named below: SR leukemia; RPMI-8226 leukemia; OVCAR-8 ovarian; OVCAR-5 ovarian; OVCAR-4 ovarian; SK-OV-3 ovarian; IGROV1 ovarian; OVCAR-3 ovarian; HS 578T breast; NCI/ADR-RES ovarian.
Common to all, as to assay: NCI-60 one-dose screen, 48 h (100 = growth as untreated, 0 = no growth, -100 = all killed)
Common to all, as to conditions: 10 µM unless noted

SMILES strings stand for the structures. Compounds without any hit were thinned out: in the full panel of roughly 83,000, 20% have a hit.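 Cell lines were cultured in 96-well plates, exposed to a single compound concentration, and assessed for percent growth 48 hours later.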 Values without a mark were called inactive. Active and inactive are the calls of the source. Rule for the calls: active = growth percent below 10; inactive = the rest.

In the case of `N#CC1=C(N)Oc2c(sc3c(F)cccc23)C1c1ccc([N+](=O)[O-])cc1` (stereo unspecified), the growth with SR leukemia is 5.1% (active); in the test with RPMI-8226 leukemia, -9.41% (active); in the test on OVCAR-8 ovarian it was -21.6% (active); in the test on OVCAR-5 ovarian it was -14.6% (active); in the test on OVCAR-4 ovarian, 15.1%; in the test with SK-OV-3 ovarian, -7.03% (active). For the same molecule, the growth in the test with IGROV1 ovarian was -26% (active); with OVCAR-3 ovarian it was -55.1% (active); in the test with HS 578T breast it was -26.1% (active).

With `O=CCCCOCc1ccccc1`, the growth was 96% in the test with SR leukemia; 100% in the test with RPMI-8226 leukemia; 103% in the test on OVCAR-8 ovarian; 101% with OVCAR-5 ovarian; 98.6% in the test on OVCAR-4 ovarian; 99.9% with SK-OV-3 ovarian. The results for the growth in the test on IGROV1 ovarian, in the test on OVCAR-3 ovarian and in the test with HS 578T breast were 101%, 110% and 92.9%, respectively.

As to `Cc1ccc2c(c1)=C/C(=C\c1cc(-c3ccccc3)[nH]c1O)C(=O)N=2`, the growth in the test with SR leukemia was 14.1%; in the test with RPMI-8226 leukemia, 33.8%; in the test with OVCAR-8 ovarian it was 50.6%; in the test on OVCAR-5 ovarian, 78.9%; in the test on OVCAR-4 ovarian it was 59.7%; in the test with SK-OV-3 ovarian, 65.7%. Further, the growth in the test with IGROV1 ovarian was 40.7%; in the test with OVCAR-3 ovarian, 16.1%; in the test on HS 578T breast, 41.9%.

On to `CNC(=O)c1cc(Oc2ccc3c(c2)sc2nc(-c4cc(C(F)(F)F)cc(C(F)(F)F)c4)cn23)ccn1`, for which the growth in the test on SR leukemia was 34%; in the test on RPMI-8226 leukemia, 50.1%; with OVCAR-8 ovarian it was 36.1%; with OVCAR-5 ovarian it was 91.4%; in the test with OVCAR-4 ovarian, 24.8%; with SK-OV-3 ovarian, 46.7%. The growth is 74.1% in the test with IGROV1 ovarian, 68.3% in the test with OVCAR-3 ovarian and 49.4% with HS 578T breast.

Turning to `CCOC(=O)/C=C1\S/C(=N\Nc2cc(=O)[nH]c3ccc(Br)cc23)N(c2ccccc2)C1=O`, the growth in the test with SR leukemia is 3.76% (active); in the test with RPMI-8226 leukemia, -12.5% (active); with OVCAR-8 ovarian, 72.2%; in the test on OVCAR-5 ovarian it was 102%; in the test on OVCAR-4 ovarian, 58%; with SK-OV-3 ovarian it was 110%. Also, the growth with IGROV1 ovarian was 58.7%; in the test on OVCAR-3 ovarian, -17% (active); in the test on HS 578T breast, 74.7%.

In the case of `CCN(CCNc1ccc(C)c2sc3cc(Cl)ccc3c(=O)c12)CC(C)(C)O`, the growth is 49.6% with SR leukemia; 49.4% with RPMI-8226 leukemia; 85.5% in the test with OVCAR-8 ovarian; 70.2% in the test with OVCAR-5 ovarian; 72.8% with OVCAR-4 ovarian; 45.1% in the test on SK-OV-3 ovarian. Also, the growth with IGROV1 ovarian is 50.7%; in the test on OVCAR-3 ovarian it was 91.7%; with HS 578T breast it was 79.3%.

With `COc1cc(Cc2cc(-c3ccccc3)nn(Cc3ccccc3)c2=O)cc(OC)c1OC`, the growth in the test on SR leukemia was 36%; with RPMI-8226 leukemia, 24.8%; in the test with OVCAR-8 ovarian, 31.9%; in the test on OVCAR-5 ovarian, 69.7%; in the test with OVCAR-4 ovarian, 35.3%; with SK-OV-3 ovarian, 82.3%. The figures for the growth with IGROV1 ovarian, in the test with OVCAR-3 ovarian and with HS 578T breast were 53.1%, 46.9% and 74.9%, respectively.

As to `CNCC[C@H](Oc1cccc2ccccc12)c1cccs1`, the growth in the test with SR leukemia was 51.9%; in the test on RPMI-8226 leukemia, 94.7%; in the test with OVCAR-8 ovarian, 82.1%; in the test with OVCAR-5 ovarian, 117%; in the test on OVCAR-4 ovarian, 71.7%; in the test with SK-OV-3 ovarian, 109%. Also, the growth is 84.7% in the test on IGROV1 ovarian, 86.9% in the test on OVCAR-3 ovarian and 67.5% in the test on HS 578T breast.

Turning to `CCn1cc(C(=O)O)c(=O)c2cc(F)c(N3CCN(CC(=O)Nc4ccccc4)C(C)C3)c(F)c21` (stereo unspecified), the growth in the test on SR leukemia was 109%; with RPMI-8226 leukemia it was 102%; in the test on OVCAR-8 ovarian it was 98.3%; with OVCAR-5 ovarian, 98.3%; with OVCAR-4 ovarian, 82.4%; in the test with SK-OV-3 ovarian it was 90.7%. Moreover, the growth was 103% with IGROV1 ovarian, 104% in the test on OVCAR-3 ovarian and 91.1% in the test on HS 578T breast.

`Nc1ncccc1O`: the growth in the test on SR leukemia is 65.5%; in the test on RPMI-8226 leukemia, 87%; with OVCAR-8 ovarian, 81%; in the test on OVCAR-5 ovarian, 98.7%; with OVCAR-4 ovarian, 98.4%; in the test on SK-OV-3 ovarian it was 107%. Further, the growth is 67.2% in the test on IGROV1 ovarian, 131% with OVCAR-3 ovarian, 109% in the test on HS 578T breast and 77% with NCI/ADR-RES ovarian.

In the case of `O=C1Nc2ccccc2/C1=N/N1C(=O)CN(CCCl)C1=O`, the growth was 104% in the test with SR leukemia; 101% in the test on RPMI-8226 leukemia; 100% with OVCAR-8 ovarian; 103% in the test on OVCAR-5 ovarian; 118% with OVCAR-4 ovarian; 96.9% in the test with SK-OV-3 ovarian. For the same molecule, the growth in the test on IGROV1 ovarian is 97.1%; in the test on OVCAR-3 ovarian, 113%; in the test with HS 578T breast, 95.9%; in the test on NCI/ADR-RES ovarian, 102%.

Consider `Cc1ccc(OCCOCCOCCOCCOCCOc2ccc(C)n(O)c2=S)c(=S)n1O`, for which the growth in the test on SR leukemia was 4.81% (active); in the test on RPMI-8226 leukemia it was 11.5%; with OVCAR-8 ovarian, 14.1%; in the test on OVCAR-5 ovarian it was 41.7%; with OVCAR-4 ovarian, 22.7%; with SK-OV-3 ovarian it was 10.2%. For the same molecule, the growth with IGROV1 ovarian was 15.5%; with OVCAR-3 ovarian it was 29.6%; in the test with HS 578T breast, 45.8%; with NCI/ADR-RES ovarian, 1.54% (active).

Consider `COc1ccc(C(=O)C/C(=C\c2ccc(O)c(OC)c2)C(=O)NN)cc1`, for which the growth in the test on SR leukemia was 26.9%; with RPMI-8226 leukemia, 80.3%; in the test on OVCAR-8 ovarian, 80.7%; with OVCAR-5 ovarian, 105%; with OVCAR-4 ovarian, 101%; in the test on SK-OV-3 ovarian, 79.9%. The growth with IGROV1 ovarian is 82.6%; with OVCAR-3 ovarian, 87.6%; in the test on HS 578T breast, 101%; with NCI/ADR-RES ovarian, 74.8%.

Take `Cc1ccc(S(=O)(=O)OCC#CCOS(=O)(=O)c2ccc(C)cc2)cc1`: the growth in the test on SR leukemia was 10.8%; in the test on RPMI-8226 leukemia it was 20.2%; in the test on OVCAR-8 ovarian, 34.6%; in the test with OVCAR-5 ovarian, 112%; in the test on OVCAR-4 ovarian, 73.4%; in the test with SK-OV-3 ovarian, 98.3%. The growth in the test with IGROV1 ovarian is -40.2% (active); in the test on OVCAR-3 ovarian, 12.4%; in the test on HS 578T breast, 62.4%; with NCI/ADR-RES ovarian it was 31%.
